Source: PubChem (NMMLSC)
Shown are actives, neighbours in structure and some others; about 0.2% of the full set was active somewhere.
Bim-Bfl-1: inhibitors of Bim-Bfl-1 interaction, human; Bead-based flow cytometry, Bim-Bfl-1 binding inhibition; inhibition, % at 10 µM; 0.12% of 190,000 active; AID 1008;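 further: 0% = wells without compound plus tracer and 100% = blocker peptide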
Bcl-XL Bim block: inhibitors of Bim-Bcl-XL interaction, human | Q07817 | Bim peptide-Bcl-XL binding, bead flow cytometry, fluorescence | inhibition, % at 10 µM | 0.04% of 190,000 active | AID 1007
Target sequence (Q07817 whole entry, looked up): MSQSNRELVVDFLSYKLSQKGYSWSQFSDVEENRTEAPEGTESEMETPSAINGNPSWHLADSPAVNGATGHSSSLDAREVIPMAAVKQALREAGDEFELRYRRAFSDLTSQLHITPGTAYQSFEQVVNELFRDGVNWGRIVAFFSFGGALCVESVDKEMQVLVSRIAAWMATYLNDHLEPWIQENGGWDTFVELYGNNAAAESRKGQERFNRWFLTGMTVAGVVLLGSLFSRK
Bim-Bcl-B: inhibitors of Bim-Bcl-B interaction, human. Q9HD36. inhibition, % at 10 µM. 0.073% of 190,000 active. AID 951. bead-based flow cytometry, Bim peptide-Bcl-B binding;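 further: 0% = tracer peptide without compound and 100% = reference inhibitor peptide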
Bim-Bcl-W: inhibitors of Bim-Bcl-W interaction, human; Q92843; bead-based flow cytometry, Bim peptide-Bcl-W binding; inhibition, % at 10 µM; 0.02% of 190,000 active; AID 952;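 further: 0% = bound tracer without compound and 100% = peptide blocker; higher means less fluorescent Bim peptide bound to Bcl-W beads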
Target sequence (Q92843 whole entry, looked up): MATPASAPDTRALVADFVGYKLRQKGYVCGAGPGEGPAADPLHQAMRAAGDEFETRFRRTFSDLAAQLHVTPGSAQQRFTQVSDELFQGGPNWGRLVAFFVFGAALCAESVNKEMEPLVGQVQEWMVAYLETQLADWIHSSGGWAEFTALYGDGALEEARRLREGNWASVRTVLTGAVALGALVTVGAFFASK
Bcl-2 Bim block: inhibitors of Bim-Bcl-2 interaction, human; P10415; 0.06% of 190,000 active; Bead-based flow cytometry, Bim peptide-Bcl-2 binding; inhibition, % at 10 µM; AID 950; in the data active means inhibition above about 40%;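 further: 0% = no compound wells with probe peptide and 100% = reference peptide inhibitor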
Bim-BclXL dose: Bim-Bcl-XL interaction regulation, dose confirmation; 40 tested, under 10 active; shares compounds with Bim-Bfl-1; bead-based flow cytometry, Bim-Bcl-XL binding; inhibition of binding at 100 µM; call rule not given here
* = called active by the depositor; nt = no result given. Unless noted, no stated cut-off is given here; in the data, active means inhibition above about 40%.

SMILES | Bim-Bfl-1 | Bcl-XL Bim block | Bim-Bcl-B | Bim-Bcl-W | Bcl-2 Bim block | Bim-BclXL dose
CC(C)(C)C1=CC(=Nc2ccccc2N)C=C(C(C)(C)C)C1=O | 0 | -6 | -6 | -3 | -1 | nt
Cc1cc(N)ccc1-n1c(C)ccc1C | -3 | 0 | -1 | -2 | -3 | nt
CC[n+]1c(/C=C/N(C)c2ccccc2)oc2ccc(Cl)cc21 | 25 | 24 | 12 | 18 | 23 | nt
Cc1cnc(C(=O)N2CCCC(C(=O)c3cccc(OC(C)C)c3)C2)cn1 (stereo not given) | 18 | 21 | -25 | 10 | 4 | nt
CCCn1nnnc1SCC(=O)N1CCN(C(=O)c2ccco2)CC1 | -15 | -8 | -5 | 0 | -7 | nt
Fc1cccc(F)c1-n1c(CN2CCCCC2)csc1=S | -8 | 0 | -4 | 0 | -6 | nt
O=C(CNC(=O)c1ccc(S(=O)(=O)N2CCCC2)cc1)N/N=C/c1ccc(Cl)cc1 | -12 | -4 | -6 | -2 | -6 | nt
COc1cc(NC2c3ncccc3C(=O)N2Cc2ccco2)cc(OC)c1OC (stereo not given) | 0 | -1 | -4 | 1 | 2 | nt
COc1cc(/C=N/NC(=O)c2ccc(CSc3nc4ccccc4[nH]3)cc2)ccc1O | -1 | -1 | -9 | 0 | -2 | nt
CC(/C=C/C(=O)c1ccc(C)cc1)=C\c1ccccc1 | 47* | 48* | 23 | 27 | 33 | nt
S=c1[nH]cc(-c2ccccc2)n1-c1ccccc1 | 17 | 0 | -19 | 2 | 1 | -3
Cc1ccc2nc(C)c(C(=O)NN=C3CCN(C)CC3)n2c1 | -6 | 0 | -2 | 0 | -4 | nt
O=C(NCCc1cccc(Cl)c1)c1cc([N+](=O)[O-])ccc1Cl | 0 | 0 | -1 | -1 | 1 | nt
CC(C)(C)NC(=O)C(OC(=O)c1cccs1)c1ccc(C#N)cc1 (stereo not given) | -5 | -2 | -2 | -3 | -3 | nt
COc1cccc(NC(=O)CSc2nncn2N)c1 | 41* | 39 | 22 | 23 | 28 | nt
CCN(CC)c1ccc(NC(=O)c2ccccc2Br)cc1S(=O)(=O)Nc1ccccc1OC | 33 | -2 | -33 | 2 | 2 | -10
Cc1ccc(C=NNC(=O)CSc2nnc(-c3ccc(Cl)cc3)n2-c2ccccc2)o1 | nt | nt | nt | nt | nt | 6.6
O=C1/C(=C/c2cccnc2)SC(=S)N1CC1CCCO1 (stereo not given) | -13 | -6 | -5 | -3 | -7 | nt
Cc1ccc(-c2cc(-c3ccc(F)cc3)c(C#N)c(N)n2)o1 | 32 | -1 | -5 | 2 | 3 | 3.6
CCC(=O)Nc1ccccc1C(=O)OCC(=O)c1cccc2ccccc12 | 0 | 1 | -1 | 0 | 1 | nt
CCN(CC)c1ccc(NC(=O)c2ccccc2F)cc1S(=O)(=O)Nc1ccccc1OC | 29 | -6 | -31 | 3 | 4 | -11
COc1ccc(CN(C)CC(=O)NC(C)c2ccccc2)c(OC)c1 (stereo not given) | 56* | 30 | 60* | 39 | 62* | nt
O=C(CNC1CCCCCC1)Nc1ccccc1N1CCOCC1 | -7 | -3 | -3 | -6 | -6 | nt
Cc1ccc(-c2cc(-c3ccc(C)o3)nc(N)c2C#N)cc1 | nt | 20 | nt | 17 | 85* | 0.13
C=CS(=O)(=O)c1sc(Cl)c(N2CCOCC2)c1[N+](=O)[O-] | 48* | 6 | 10 | 9 | 11 | 6.7
SMILES | Bim-Bfl-1 | Bcl-XL Bim block | Bim-Bcl-B | Bim-Bcl-W | Bcl-2 Bim block | Bim-BclXL dose
CN(CCO)c1cc(Sc2nc3ccccc3s2)c2nonc2c1[N+](=O)[O-] | 50* | 1 | 5 | 9 | 6 | -0.9
CCN(CC)C(=O)COC(=O)c1cc(-c2ccco2)nc2ccccc12 | 45* | 2 | 0 | 11 | 16 | 5.6
O=C1/C(=C\c2ccco2)NC(=S)N1c1ccccc1 | 32 | 0 | -29 | 8 | 11 | 0.95
CN1C(=O)/C(=C/c2ccccc2Cl)Sc2ccc(C(=O)NCc3cccnc3)cc21 | -3 | 0 | -2 | -1 | -1 | nt
O=c1c2c(n3nnnc3n1Cc1ccccc1)-c1ccccc1CC21CCCC1 | -9 | -3 | 69* | 2 | -6 | 3.2
Cc1nc(CN(C)C(=O)c2cc(COc3ccc4ncccc4c3)on2)cs1 | -4 | 0 | -2 | 0 | -1 | nt
COc1ccc(N/N=C(/C(N)=O)C2=NC(C)(C)Cc3ccccc32)cc1 | -1 | -4 | -6 | -1 | -1 | nt
O=C1CSC(c2ccccn2)N1c1ccc(F)cc1F (stereo not given) | -3 | -4 | -3 | -2 | -3 | nt
CCN1C(=O)/C(=C\C=C2/C=CC=CN2CC)SC1=S | 21 | 0 | -6 | 3 | 7 | -1.7
COc1ccccc1NC1=C(NC(C)=O)C(=O)c2ccccc2C1=O | 42* | 5 | 0 | 18 | 9 | 4.7
CCN(CC)c1ccc(NC(=O)COc2ccccc2C)cc1S(=O)(=O)Nc1ccccc1OC | 38 | -11 | -32 | 0 | -5 | -9.5
CCOc1ncccc1C(=O)OC(C)C(=O)Nc1ccc(CC)cc1 (stereo not given) | 18 | 1 | 55* | 0 | 50* | nt
Cc1ccc(NC(=O)c2cccc(OCc3c(C)noc3C)c2)cc1 | -5 | -4 | -6 | 0 | -7 | nt
O=C(/C=C/c1ccc(-c2ccccc2[N+](=O)[O-])o1)c1ccccc1 | 15 | 0 | -13 | 12 | 2 | 0.2
Cc1cc(-c2cc(-c3ccc(Cl)cc3)nc(N)c2C#N)co1 | 40* | 0 | -1 | 4 | 0 | 6.2
COc1ccc(Cl)cc1-n1c(C)cc(C(=O)O)c1C | -11 | -9 | -36 | 4 | -13 | nt
Cc1ccc(-c2cc(-c3ccc(Cl)cc3)c(C#N)c(N)n2)o1 | 24 | 3 | 1 | 1 | 1 | nt
Cc1ccccc1OCC(=O)Nc1ccccc1N1CCC(C)CC1 | -5 | -1 | -3 | -1 | -9 | nt
